The values that follow come from PubChem BioAssay (EPA / NIEHS).

In experiment [1] the target is sheep Cyclooxygenase-1 (Cox1), PTGS1 (gene 443551) (UniProt P05979). The experiment can be described thus: NVS_ENZ_oCOX1: NovaScreen (NVS) Enzymatic Assay for sheep Cyclooxygenase-1 (Cox1) (AID 2283239).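 Note: actives reduce cyclooxygenase activity so potencies are for inhibitors.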 The method, boiled down:
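Absorbance read-out of cyclooxygenase activity in a cell-free preparation from sheep seminal vesicles, taken 0.66 hour after dosing. Initial testing was in duplicate at 25 uM, and confirmatory testing was run in concentration series.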

In experiment [2] the target is rat Constitutive Nitric Oxide Synthase (CNOS), Nos1 (gene 24598) (UniProt P29476). The experiment can be described thus: NVS_ENZ_rCNOS: NovaScreen (NVS) Enzymatic Assay for rat Constitutive Nitric Oxide Synthase (CNOS) (AID 2283236). The method, boiled down: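 Single 25 uM duplicate screen, then concentration series to 50 uM for chemicals meeting threshold. Rat brain membrane-derived CNOS activity detected radiometrically by filtration and scintillation counting, 1 h after compound addition; DMSO as baseline.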
Sequence of rat Constitutive Nitric Oxide Synthase (CNOS), Nos1 (gene 24598) (P29476 whole entry, looked up): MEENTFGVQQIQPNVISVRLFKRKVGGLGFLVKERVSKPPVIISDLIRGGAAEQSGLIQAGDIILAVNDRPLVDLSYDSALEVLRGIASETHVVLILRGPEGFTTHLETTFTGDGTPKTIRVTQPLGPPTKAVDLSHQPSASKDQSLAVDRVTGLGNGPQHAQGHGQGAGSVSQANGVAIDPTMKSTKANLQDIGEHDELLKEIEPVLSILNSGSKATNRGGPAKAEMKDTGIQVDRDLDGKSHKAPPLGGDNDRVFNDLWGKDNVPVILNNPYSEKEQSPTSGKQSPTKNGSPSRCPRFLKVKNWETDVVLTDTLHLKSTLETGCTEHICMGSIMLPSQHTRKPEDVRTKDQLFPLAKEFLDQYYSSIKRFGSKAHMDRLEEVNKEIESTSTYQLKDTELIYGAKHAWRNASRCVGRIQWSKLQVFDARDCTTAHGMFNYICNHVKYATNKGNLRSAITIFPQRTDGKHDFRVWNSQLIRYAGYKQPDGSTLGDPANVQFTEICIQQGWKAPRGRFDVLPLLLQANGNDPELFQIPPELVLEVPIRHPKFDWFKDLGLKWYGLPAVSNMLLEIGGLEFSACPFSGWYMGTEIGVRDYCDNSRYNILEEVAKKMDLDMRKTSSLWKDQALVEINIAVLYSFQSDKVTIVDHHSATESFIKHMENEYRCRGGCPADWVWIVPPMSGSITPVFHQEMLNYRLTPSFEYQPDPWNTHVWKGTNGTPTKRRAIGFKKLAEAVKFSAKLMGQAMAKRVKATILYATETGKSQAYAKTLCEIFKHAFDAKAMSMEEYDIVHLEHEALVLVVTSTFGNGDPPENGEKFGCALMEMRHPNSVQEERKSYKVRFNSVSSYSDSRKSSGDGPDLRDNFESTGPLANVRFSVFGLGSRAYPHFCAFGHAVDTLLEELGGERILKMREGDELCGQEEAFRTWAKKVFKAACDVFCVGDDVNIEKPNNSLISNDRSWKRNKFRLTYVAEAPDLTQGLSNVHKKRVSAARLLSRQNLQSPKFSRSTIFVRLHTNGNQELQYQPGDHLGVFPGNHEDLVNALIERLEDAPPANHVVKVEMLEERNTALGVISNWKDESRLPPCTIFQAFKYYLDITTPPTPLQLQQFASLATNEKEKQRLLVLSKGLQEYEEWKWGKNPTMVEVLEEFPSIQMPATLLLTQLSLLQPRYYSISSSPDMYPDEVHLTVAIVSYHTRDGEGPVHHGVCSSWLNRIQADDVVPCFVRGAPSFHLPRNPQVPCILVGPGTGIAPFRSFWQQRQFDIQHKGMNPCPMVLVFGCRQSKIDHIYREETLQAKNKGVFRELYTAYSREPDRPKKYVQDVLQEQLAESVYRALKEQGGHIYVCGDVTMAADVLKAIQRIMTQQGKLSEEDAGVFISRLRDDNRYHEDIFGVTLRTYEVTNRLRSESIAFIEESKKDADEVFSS

In experiment [3] the target is human Vascular Endothelial Growth Factor Receptor 2 (VEGFR2), KDR (gene 3791) (UniProt P35968). The experiment can be described thus: NVS_ENZ_hVEGFR2: NovaScreen (NVS) Enzymatic Assay for human Vascular Endothelial Growth Factor Receptor 2 (VEGFR2) (AID 2283230). The gist of the method:
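Cell-free recombinant VEGFR2 kinase, fluorescent substrate with electrophoretic mobility-shift separation; read 1 h after dosing. Screened at 25 uM in duplicate, hits to concentration-response up to 50 uM; loss-of-signal versus DMSO.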

Experiment [4] addresses human Serotonin, 5-Hydroxytryptamine Receptor 7 (5HT7), HTR7 (gene 3363) (UniProt P34969). The experiment can be described thus: NVS_GPCR_h5HT7: NovaScreen (NVS) G Protein-Coupled Receptor Assay for human Serotonin, 5-Hydroxytryptamine Receptor 7 (5HT7) (AID 2283255).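 Note: hits reduce specific radioligand binding relative to DMSO.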 The method, boiled down:
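Filter-bound radioactivity counted after 1 h, with loss of specific radioligand binding fitted against DMSO. Membrane protein came from CHO cells expressing human 5HT7. Chemicals were tested first at 25 uM in duplicate, then in concentration series if active.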

Experiment [5] addresses rat Catechol-O-Methyl Transferase (COMT), Comt (gene 24267) (UniProt P22734). The experiment can be described thus: NVS_ENZ_rCOMT: NovaScreen (NVS) Enzymatic Assay for rat Catechol-O-Methyl Transferase (COMT) (AID 2283235). The gist of the method: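 Rat dorsal striatum extract served as COMT source; product quantified by HPLC/spectrophotometry, read at 0 h after dosing. Primary single-concentration screen at 25 uM, followed by concentration series to a 50 uM maximum.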

Experiment [6] relates to guinea pig Leukotriene B4 Receptor (LTB4), gene 100379538. The experiment can be described thus: NVS_GPCR_gLTB4: NovaScreen (NVS) G Protein-Coupled Receptor Assay for guinea pig Leukotriene B4 Receptor (LTB4) (AID 2283247). The method, boiled down:
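Membranes from guinea pig spleen incubated 2 h with radioligand and compound; bound counts measured by filtration and scintillation. Screened first at 25 uM in duplicate, then actives titrated to a 50 uM top concentration relative to DMSO.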

Experiment [7] concerns the target Adenosine receptor A1 (Bos taurus) (UniProt P28190). Description: NVS_GPCR_bAdoR_NonSelective: NovaScreen (NVS) G Protein-Coupled Receptor Assay for bovine Adenosine Receptor (AdoR), Non-selective Binding (AID 2283244). The method, boiled down:
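Cell-free binding with membranes from bovine striatum: radioligand displaced by test chemical, read after 1 h by filtration and scintillation. Single-point 25 uM duplicate primary, 50 uM top concentration in follow-up curves, DMSO baseline.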

In experiment [8] the target is human Serotonin, 5-Hydroxytryptamine Receptor 2A (5HT2A), HTR2A (gene 3356) (UniProt P28223). Description: NVS_GPCR_h5HT2A: NovaScreen (NVS) G Protein-Coupled Receptor Assay for human Serotonin, 5-Hydroxytryptamine Receptor 2A (5HT2A) (AID 2283249). The gist of the method: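 Radioligand displacement on human cortex tissue extract, counted by filtration and scintillation 1.5 h post-dosing. Initial single-concentration screen at 25 uM in duplicate, concentration series in follow-up; DMSO as baseline.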
Sequence of human Serotonin, 5-Hydroxytryptamine Receptor 2A (5HT2A), HTR2A (gene 3356) (P28223 whole entry, looked up): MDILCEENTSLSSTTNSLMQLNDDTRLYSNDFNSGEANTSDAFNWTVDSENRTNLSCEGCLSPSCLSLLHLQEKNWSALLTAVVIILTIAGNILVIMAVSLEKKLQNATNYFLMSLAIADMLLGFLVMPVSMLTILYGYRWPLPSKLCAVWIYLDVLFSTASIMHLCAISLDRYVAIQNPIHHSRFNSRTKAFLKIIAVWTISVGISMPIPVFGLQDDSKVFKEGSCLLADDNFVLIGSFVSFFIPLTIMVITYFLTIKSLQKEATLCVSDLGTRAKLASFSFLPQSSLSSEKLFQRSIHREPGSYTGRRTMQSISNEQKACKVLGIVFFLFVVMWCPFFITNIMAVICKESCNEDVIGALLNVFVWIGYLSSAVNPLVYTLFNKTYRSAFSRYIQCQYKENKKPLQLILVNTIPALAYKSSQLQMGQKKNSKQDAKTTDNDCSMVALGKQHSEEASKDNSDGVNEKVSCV

Experiment [9] has as its target bovine Dopamine Receptor (DR), Non-selective Binding, DRD1 (gene 281125) (UniProt Q95136). Description: NVS_GPCR_bDR_NonSelective: NovaScreen (NVS) G Protein-Coupled Receptor Assay for bovine Dopamine Receptor (DR), Non-selective Binding (AID 2283241). The method, boiled down:
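Filter-based radioligand binding with bovine striatal membrane, incubated 1 h; DMSO as negative baseline. Initial duplicate single-point test at 25 uM preceded concentration series for actives.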

Experiment [10] concerns bovine Histamine 1 Receptor (H1), gene 281231. Description: NVS_GPCR_bH1: NovaScreen (NVS) G Protein-Coupled Receptor Assay for bovine Histamine 1 Receptor (H1) (AID 2283246). The method, boiled down: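 Hits from a 25 uM duplicate primary screen were retested in concentration series (top 50 uM); binding measured as scintillation-counted displacement of radioligand from bovine cerebellar membranes after 1 h, normalised to DMSO.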

The test system of experiment [11] is guinea pig Muscarinic, Peripheral (Mperiperal) Receptor, Non-selective Binding, gene 100379235. Description: NVS_GPCR_gMPeripheral_NonSelective: NovaScreen (NVS) G Protein-Coupled Receptor Assay for guinea pig Muscarinic, Peripheral (Mperiperal) Receptor, Non-selective Binding (AID 2283250). The method, boiled down:
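Screened in duplicate at 25 uM, hits retested in concentration series to 50 uM max, using bladder membrane radioligand displacement from guinea pig. Filtration and scintillation counting 1 h post-dose, fitted relative to DMSO.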

The test system of experiment [12] is bovine Angiotensin II Receptor Type 2 (AT2), gene 407157. Description: NVS_GPCR_bAT2: NovaScreen (NVS) G Protein-Coupled Receptor Assay for bovine Angiotensin II Receptor Type 2 (AT2) (AID 2283240). The gist of the method:
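Radioligand displacement on bovine cerebellar membranes, 1 hour incubation, filter-based scintillation counting; loss of signal vs DMSO. Duplicate single-point screen at 25 uM, then concentration-response to 50 uM maximum.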

The target in experiment [13] is guinea pig Leukotriene D4 Receptor (LTD4), CYSLTR1 (gene 100135514) (UniProt Q2NNR5). Description: NVS_GPCR_gLTD4: NovaScreen (NVS) G Protein-Coupled Receptor Assay for guinea pig Leukotriene D4 Receptor (LTD4) (AID 2283248). The gist of the method:
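Guinea pig lung membrane preparation; bound radioligand measured by filter scintillation after 1 h, loss of signal versus DMSO marking displacement. Compounds tested at 25 uM in duplicate, hits retested to max 50 uM.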

In experiment [14] the target is human Serotonin, 5-Hydroxytryptamine Receptor 6 (5HT6), HTR6 (gene 3362) (UniProt P50406). Description: NVS_GPCR_h5HT6: NovaScreen (NVS) G Protein-Coupled Receptor Assay for human Serotonin, 5-Hydroxytryptamine Receptor 6 (5HT6) (AID 2283253). The gist of the method: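 Filter scintillation counting of radioligand displacement from HEK293-expressed 5HT6, 1 hour post-dose, with loss of signal relative to DMSO. Single 25 uM duplicates first, with concentration series for confirmation.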
Sequence of human Serotonin, 5-Hydroxytryptamine Receptor 6 (5HT6), HTR6 (gene 3362) (P50406 whole entry, looked up): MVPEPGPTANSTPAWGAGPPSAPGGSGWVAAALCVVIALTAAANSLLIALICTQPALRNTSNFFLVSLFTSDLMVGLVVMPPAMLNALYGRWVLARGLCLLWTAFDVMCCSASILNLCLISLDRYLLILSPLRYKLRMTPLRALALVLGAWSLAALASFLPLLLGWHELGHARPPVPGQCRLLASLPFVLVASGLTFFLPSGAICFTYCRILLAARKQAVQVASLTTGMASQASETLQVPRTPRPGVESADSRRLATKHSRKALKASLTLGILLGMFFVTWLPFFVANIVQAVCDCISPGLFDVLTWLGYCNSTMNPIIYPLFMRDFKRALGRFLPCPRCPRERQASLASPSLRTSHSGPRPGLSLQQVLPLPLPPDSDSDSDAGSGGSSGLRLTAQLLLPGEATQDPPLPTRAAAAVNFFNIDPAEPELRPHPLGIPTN

The structures appear in SMILES notation. Results filed as inconclusive are left out. Activity calls are given as the source filed them. Rule for the calls: active = hit-call score of the fitted dose curve at least 0.9, where 1 is the maximum; inconclusive = response in the unintended direction; inactive = score below 0.9.

Sequence of sheep Cyclooxygenase-1 (Cox1), PTGS1 (gene 443551) (P05979 whole entry, looked up): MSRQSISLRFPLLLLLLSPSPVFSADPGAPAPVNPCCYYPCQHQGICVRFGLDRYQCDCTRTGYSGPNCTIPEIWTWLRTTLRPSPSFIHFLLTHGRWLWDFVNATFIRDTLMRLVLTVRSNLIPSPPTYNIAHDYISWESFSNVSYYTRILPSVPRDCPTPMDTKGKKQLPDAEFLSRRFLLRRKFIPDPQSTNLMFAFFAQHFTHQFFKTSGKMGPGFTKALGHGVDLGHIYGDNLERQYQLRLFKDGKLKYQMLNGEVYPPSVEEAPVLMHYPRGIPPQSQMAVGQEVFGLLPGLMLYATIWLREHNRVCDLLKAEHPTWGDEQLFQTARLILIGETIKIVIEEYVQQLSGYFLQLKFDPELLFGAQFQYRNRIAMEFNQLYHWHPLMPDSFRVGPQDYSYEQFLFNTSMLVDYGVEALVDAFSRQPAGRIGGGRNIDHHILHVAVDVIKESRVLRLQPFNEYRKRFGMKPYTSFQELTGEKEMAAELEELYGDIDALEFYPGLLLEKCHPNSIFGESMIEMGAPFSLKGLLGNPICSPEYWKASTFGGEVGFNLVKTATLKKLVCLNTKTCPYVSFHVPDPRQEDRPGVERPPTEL
Sequence of human Serotonin, 5-Hydroxytryptamine Receptor 7 (5HT7), HTR7 (gene 3363) (P34969 whole entry, looked up): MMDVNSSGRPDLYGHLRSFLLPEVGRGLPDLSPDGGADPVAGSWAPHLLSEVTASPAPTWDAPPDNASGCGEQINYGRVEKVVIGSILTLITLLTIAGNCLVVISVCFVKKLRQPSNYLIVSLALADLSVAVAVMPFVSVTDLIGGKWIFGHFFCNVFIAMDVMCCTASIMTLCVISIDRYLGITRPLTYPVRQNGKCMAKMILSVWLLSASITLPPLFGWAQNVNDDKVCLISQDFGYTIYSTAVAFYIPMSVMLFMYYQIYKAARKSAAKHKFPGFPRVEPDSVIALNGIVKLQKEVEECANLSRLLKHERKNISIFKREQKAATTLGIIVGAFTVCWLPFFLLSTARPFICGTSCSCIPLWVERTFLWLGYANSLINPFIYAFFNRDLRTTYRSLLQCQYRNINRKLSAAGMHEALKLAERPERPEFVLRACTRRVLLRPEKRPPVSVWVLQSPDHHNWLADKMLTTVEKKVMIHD
Sequence of human Vascular Endothelial Growth Factor Receptor 2 (VEGFR2), KDR (gene 3791) (P35968 whole entry, looked up): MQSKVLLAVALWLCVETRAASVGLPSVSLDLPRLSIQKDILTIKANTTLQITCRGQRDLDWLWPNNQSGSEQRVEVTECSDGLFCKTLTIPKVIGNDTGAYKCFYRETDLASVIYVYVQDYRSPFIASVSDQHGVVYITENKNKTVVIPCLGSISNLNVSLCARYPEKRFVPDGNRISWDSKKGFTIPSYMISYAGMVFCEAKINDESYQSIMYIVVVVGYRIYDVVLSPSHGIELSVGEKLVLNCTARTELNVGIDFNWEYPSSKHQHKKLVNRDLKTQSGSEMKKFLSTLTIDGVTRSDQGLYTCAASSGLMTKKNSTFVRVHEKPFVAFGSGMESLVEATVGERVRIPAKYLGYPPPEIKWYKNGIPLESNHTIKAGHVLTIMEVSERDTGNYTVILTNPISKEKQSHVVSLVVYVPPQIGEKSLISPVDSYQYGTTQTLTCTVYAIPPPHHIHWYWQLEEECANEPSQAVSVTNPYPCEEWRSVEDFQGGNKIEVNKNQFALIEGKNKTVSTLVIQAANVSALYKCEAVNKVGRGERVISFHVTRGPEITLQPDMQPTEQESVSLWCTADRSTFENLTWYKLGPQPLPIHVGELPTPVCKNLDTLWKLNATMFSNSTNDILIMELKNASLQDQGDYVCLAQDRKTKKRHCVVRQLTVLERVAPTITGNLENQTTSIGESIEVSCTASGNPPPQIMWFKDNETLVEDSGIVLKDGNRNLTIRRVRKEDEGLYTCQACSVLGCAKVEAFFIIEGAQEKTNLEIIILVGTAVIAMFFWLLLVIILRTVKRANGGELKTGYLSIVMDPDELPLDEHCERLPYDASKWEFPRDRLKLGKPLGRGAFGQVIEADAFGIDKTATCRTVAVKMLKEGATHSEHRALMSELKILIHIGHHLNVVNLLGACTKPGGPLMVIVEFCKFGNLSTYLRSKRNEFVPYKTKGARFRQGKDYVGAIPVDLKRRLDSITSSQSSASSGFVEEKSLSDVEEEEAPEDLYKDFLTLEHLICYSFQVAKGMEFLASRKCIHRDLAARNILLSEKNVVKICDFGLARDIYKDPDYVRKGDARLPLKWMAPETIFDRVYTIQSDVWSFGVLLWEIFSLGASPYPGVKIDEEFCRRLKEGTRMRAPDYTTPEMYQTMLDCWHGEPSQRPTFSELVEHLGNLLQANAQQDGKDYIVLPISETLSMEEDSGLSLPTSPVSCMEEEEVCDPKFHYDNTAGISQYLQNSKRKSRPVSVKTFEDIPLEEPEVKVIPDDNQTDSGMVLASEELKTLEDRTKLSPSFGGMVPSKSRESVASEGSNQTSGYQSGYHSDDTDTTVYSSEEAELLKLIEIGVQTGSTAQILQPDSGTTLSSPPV
Sequence of rat Catechol-O-Methyl Transferase (COMT), Comt (gene 24267) (P22734 whole entry, looked up): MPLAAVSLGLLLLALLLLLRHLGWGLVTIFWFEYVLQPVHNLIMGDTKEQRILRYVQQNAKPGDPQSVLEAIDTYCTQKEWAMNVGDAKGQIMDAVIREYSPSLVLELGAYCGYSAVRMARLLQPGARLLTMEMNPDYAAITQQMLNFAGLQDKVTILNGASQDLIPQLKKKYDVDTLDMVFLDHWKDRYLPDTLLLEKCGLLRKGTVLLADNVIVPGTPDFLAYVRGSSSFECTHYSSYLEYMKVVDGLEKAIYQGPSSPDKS

With `O=C1OC(=O)C2C3C=CC(C3)C12` (stereo not given), the outcome in [1] was inactive.

For the molecule `CC(C)=CCCC(C)=CC=O`, in [2], the result was inactive.

With `CCC(C)(C)C(=O)O[C@H]1C[C@@H](C)C=C2C=C[C@H](C)[C@H](CC[C@@H]3C[C@@H](O)CC(=O)O3)[C@H]21`, in experiment [3], the result was inactive. Besides, the AC50 in [4] is 11.8 µM (active).

Regarding `Nc1nc2ncc(CNc3ccc(C(=O)N[C@@H](CCC(=O)O)C(=O)O)cc3)nc2c(=O)[nH]1`, the AC50 in experiment [1] was 11 µM (active). `O=C(OC[C@H]1O[C@@H](OC(=O)c2cc(O)c(O)c(OC(=O)c3cc(O)c(O)c(O)c3)c2)[C@H](OC(=O)c2cc(O)c(O)c(OC(=O)c3cc(O)c(O)c(O)c3)c2)[C@@H](OC(=O)c2cc(O)c(O)c(OC(=O)c3cc(O)c(O)c(O)c3)c2)[C@@H]1OC(=O)c1cc(O)c(O)c(OC(=O)c2cc(O)c(O)c(O)c2)c1)c1cc(O)c(O)c(OC(=O)c2cc(O)c(O)c(O)c2)c1`: the results for the AC50 in experiment [5] and in experiment [1] were 0.371 µM (active) and 4.31 µM (active), respectively. The outcome in experiment [6] was inactive.

As to `CC(C)CCO`, the molecule was classed as inactive in experiment [5].

With `Cn1c(=O)c2c(ncn2C)n(C)c1=O`, in experiment [7], the AC50 was 25 µM (active).

For `O=C(CCCCCCCCc1cccnc1)N1CCC(C=C(c2ccccc2)c2ccccc2)CC1`, the molecule was classed as inactive in experiment [6] and in experiment [8]. Take `C[C@](N)(Cc1ccc(O)c(O)c1)C(=O)O`: in experiment [1], the AC50 was 2.33 µM (active).

With `Oc1ccc2c(c1)-c1ccccc1C2`, the molecule was called inactive in experiment [1] and in experiment [4].

Consider `CC1(C)C(=O)N(Br)C(=O)N1Br`, for which the half-maximal activity concentration (AC50) in [2] is 12.2 µM (active); in [8], 25 µM (active).

As for `CCCCCCc1ccc(O)cc1O`, the AC50 in experiment [1] is 5.25 µM (active); in experiment [4] it was 25 µM (active). Turning to `CCCN(C1CCN(C(=O)C2CCNCC2)CC1)[C@@H]1CCc2ccc(OC)cc2C1`, the concentration at half-maximal activity (AC50) in [9] was 8.91 µM (active); in experiment [10], 11.6 µM (active); in experiment [6], 9.93 µM (active); in experiment [11], 0.00229 µM (active); in experiment [4] it was 9.11 µM (active). As for `COc1ccc(/C=C/S(=O)(=O)NC(=O)c2ccc(C)cc2Cl)cc1`, the AC50 in experiment [12] was 15.2 µM (active). Moreover, the outcome in experiment [6] was inactive. As for `CCc1cc(SCc2sc(-c3ccc(C(F)(F)F)cc3)nc2CN2CCN(c3ccc(OC)cc3)CC2)ccc1OCC(=O)O`, the result in experiment [1], in experiment [13] and in [8] was inactive. Besides, the AC50 was 37.3 µM (active) in experiment [14] and 4.32 µM (active) in [4].

Consider `O=P(OC(CCl)CCl)(OC(CCl)CCl)OC(CCl)CCl`, for which the molecule was called inactive in experiment [14]. Turning to `CC1=CC(=O)CC(C)(C)C1`, the molecule was classed as inactive in [2].

Turning to `O=C(O)CCN(C1(C(=O)NO)CCCC1)S(=O)(=O)c1ccc(Oc2ccc(F)cc2)cc1`, in experiment [6], the AC50 is 0.951 µM (active). For `COCCOCCOCCOC`, the outcome in experiment [1] was inactive.

Broadly, the AC50 is the concentration giving half of the maximal activity seen.
